{
  "source": "paper PMC12751014",
  "about": "“Non-Catalytic Inhibitors of the p38/MK2 Interface: Repurposing Approved Drugs to Target Neuroinflammation in Alzheimer’s Disease” (Journal of Medicinal Chemistry, 2025)",
  "note": "Among all 1,900 compounds or so, about 50 (3%) showed an effect of 50% or more. Many of the other results were omitted from the sample, so strong results are more common in it than they were.",
  "data": [
    {"target": "p38/MK2 protein–protein interaction (VF-p38α / GST-MK2) (Homo sapiens, UniProt Q16539)", "sequence (Q16539 2-360 limits assumed)": "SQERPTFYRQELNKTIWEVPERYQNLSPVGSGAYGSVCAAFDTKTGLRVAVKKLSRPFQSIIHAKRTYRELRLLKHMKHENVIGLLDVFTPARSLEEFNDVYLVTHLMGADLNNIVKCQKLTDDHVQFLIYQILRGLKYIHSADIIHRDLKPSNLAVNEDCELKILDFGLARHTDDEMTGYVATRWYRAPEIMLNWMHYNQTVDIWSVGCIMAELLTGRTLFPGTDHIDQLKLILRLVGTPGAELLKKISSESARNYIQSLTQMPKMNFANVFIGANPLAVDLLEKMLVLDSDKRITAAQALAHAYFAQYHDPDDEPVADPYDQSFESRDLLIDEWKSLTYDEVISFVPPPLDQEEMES", "test": "primary screen, percent of control activity; higher = less effect of the substance", "parameters": "species or system HEK293T cell lysate transfected with VF-p38α and GST-MK2; unclear (methods say 'quintuplet replicates')", "in_short": "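Lysate of HEK293T cells transfected with Flag-tagged p38α and GST-MK2, complex detected by TR-FRET with anti-Flag-Tb and anti-GST-d2 antibodies. Five replicates per compound. Signal normalised to percent of DMSO control.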", "units": {"Pct of control": "%"}, "values": [
      {"smiles": "CS(=O)(=O)O.CS(=O)(=O)O.Cc1ccc(C(=O)Nc2ccc(CN3CCN(C)CC3)c(C(F)(F)F)c2)cc1C#Cc1cnc2[nH]ncc2c1", "Pct of control": 73.8},
      {"smiles": "N#CC(c1ccc(Cl)cc1)c1c(Cl)cc(-n2ncc(=O)[nH]c2=O)cc1Cl", "note": "(stereo not shown)", "Pct of control": 72},
      {"smiles": "Br.CN1C2CC(OC(=O)C(CO)c3ccccc3)CC1C1OC12", "note": "(stereo not shown)", "Pct of control": 98.3},
      {"smiles": "O=C(c1cncc(Br)c1)N1CCC(N2CCCC2)CC1", "Pct of control": 85.2},
      {"smiles": "CN(C)CCOC(C)(c1ccccc1)c1ccccn1.O=C(O)CCC(=O)O", "note": "(stereo not shown)", "Pct of control": 101},
      {"smiles": "O=C(O)c1ccc(N2C(=O)C(=Cc3ccc(-c4ccc([N+](=O)[O-])cc4)o3)C=C2c2ccccc2)cc1", "Pct of control": 24.8},
      {"smiles": "O=C(O)CCC1CCC(c2cc(F)ccc2F)(S(=O)(=O)c2ccc(Cl)cc2)CC1", "note": "(stereo not shown)", "Pct of control": 85.6},
      {"smiles": "CC(=O)Nc1ccc(C(=O)Nc2ccccc2N)cc1", "Pct of control": 96.8},
      {"smiles": "Cc1cccc(C#Cc2ccccc2)n1", "Pct of control": 29.7},
      {"smiles": "Cc1cc(O)c2c(c1)C(=O)c1cccc(O)c1C2=O", "Pct of control": 94},
      {"smiles": "CCc1ccc(CCOc2ccc(CC3SC(=O)NC3=O)cc2)nc1", "note": "(stereo not shown)", "Pct of control": 97.3},
      {"smiles": "CCOc1ccc(NC(C)=O)cc1", "Pct of control": 97.7},
      {"smiles": "Cc1cnc(NC(=O)Nc2cc(Br)c(C)cc2OCC2CNCCO2)cn1", "note": "(stereo not shown)", "Pct of control": 73.3},
      {"smiles": "O=C1c2cccc(O)c2C(=O)c2c(O)cc(CO)cc21", "Pct of control": 33.9},
      {"smiles": "O=C1Nc2ccc(I)cc2C1=Cc1cc(Br)c(O)c(Br)c1", "Pct of control": 43.6},
      {"smiles": "COc1ccccc1N1CCN(CCN(C(=O)C2CCCCC2)c2ccccn2)CC1.O=C(O)C=CC(=O)O", "Pct of control": 97.5},
      {"smiles": "O.O.O=c1c(O)c(-c2ccc(O)c(O)c2)oc2cc(O)cc(O)c12", "Pct of control": 73.1},
      {"smiles": "CN(C)CCc1ccc(O)cc1", "Pct of control": 89.6},
      {"smiles": "Oc1c(Br)cc(Br)c2cccnc12", "Pct of control": 104},
      {"smiles": "O=C1NC(=O)C(=Cc2ccc3nccc(-c4ccncc4)c3c2)S1", "Pct of control": 126},
      {"smiles": "O=C(c1ccc(F)cc1)C1CCN(CCn2c(=O)[nH]c3ccccc3c2=O)CC1", "Pct of control": 84.3},
      {"smiles": "Cl.Cl.O=C1c2c(O)ccc(O)c2C(=O)c2c(NCCNCCO)ccc(NCCNCCO)c21", "Pct of control": 92},
      {"smiles": "CC(C)c1ccccc1Cc1cc(C(=O)Nc2ccc(S(=O)(=O)c3ccccc3C(C)(C)C)cc2)c(O)c(O)c1O", "Pct of control": 33.3},
      {"smiles": "CC(C)Cc1ccc(C(C)C(=O)O)cc1", "note": "(stereo not shown)", "Pct of control": 93},
      {"smiles": "CCOc1cc(N)c(Cl)cc1C(=O)NCC1CN(Cc2ccc(F)cc2)CCO1.O=C(O)CC(O)(CC(=O)O)C(=O)O", "note": "(stereo not shown)", "Pct of control": 96.8},
      {"smiles": "COc1cc(OC)c(OC)cc1C=O", "Pct of control": 91.5},
      {"smiles": "CS(=O)(=O)CCNCc1ccc(-c2ccc3ncnc(Nc4ccc(OCc5cccc(F)c5)c(Cl)c4)c3c2)o1", "Pct of control": 88.1},
      {"smiles": "O=C1c2c(O)cc(O)cc2O[C@H](c2cc(O)c(O)c(O)c2)[C@H]1O", "Pct of control": 71.3},
      {"smiles": "CC(=O)CCCCn1c(=O)c2c(ncn2C)n(C)c1=O", "Pct of control": 88.5},
      {"smiles": "CC1(C)CCC2=C(O1)c1ccccc1C(=O)C2=O", "Pct of control": 102},
      {"smiles": "CN1CCc2cc3c(cc2C1C1OC(=O)c2c1ccc1c2OCO1)OCO3", "note": "(single isomer, unassigned; (+))", "Pct of control": 93.7},
      {"smiles": "CCOc1nc2cccc(C(=O)O)c2n1Cc1ccc(-c2ccccc2-c2nn[nH]n2)cc1", "Pct of control": 95},
      {"smiles": "O=C1CC(=O)c2c(Cl)c(Cl)c(Cl)c(Cl)c21", "Pct of control": 32.6},
      {"smiles": "COCCOc1ccc2c(c1)ncn2-c1ccc2cccc(N3CCC(N)CC3)c2n1", "Pct of control": 51.7},
      {"smiles": "CN(C)c1ccc(-c2nc3ncc(Cl)c(N4CCN(CC(=O)Nc5nccs5)CC4)c3[nH]2)cc1", "Pct of control": 97.9},
      {"smiles": "CCOC(=O)[C@H](CCc1ccccc1)N[C@H]1CS[C@H](c2cccs2)CN(CC(=O)O)C1=O.Cl", "Pct of control": 77.1},
      {"smiles": "CC[C@@H]([C@H](C)O)n1ncn(-c2ccc(N3CCN(c4ccc(OC[C@@H]5CO[C@@](Cn6cncn6)(c6ccc(F)cc6F)C5)cc4)CC3)cc2)c1=O", "Pct of control": 97},
      {"smiles": "O=C(C=Cc1ccc2ccccc2n1)c1ccncc1", "Pct of control": 39.1},
      {"smiles": "CCCNC(C)C(=O)Nc1ccccc1C", "note": "(stereo not shown)", "Pct of control": 96.3},
      {"smiles": "Cl.Cn1c(CCCC(=O)O)nc2cc(N(CCCl)CCCl)ccc21", "Pct of control": 99.1},
      {"smiles": "CC(=CC(=O)Nc1ccccc1C(=O)O)c1ccc2ccccc2c1", "Pct of control": 105},
      {"smiles": "Cc1ccccc1-n1c(Cn2ncc3c(N)ncnc32)nc2cccc(C)c2c1=O", "Pct of control": 93.1},
      {"smiles": "O=C(c1ccccc1)c1ccc2n1CCC2C(=O)O", "note": "(stereo not shown)", "Pct of control": 97.5},
      {"smiles": "CCOc1nc2cccc(C(=O)O)c2n1Cc1ccc(-c2ccccc2-c2nc(=O)o[nH]2)cc1", "Pct of control": 94.5},
      {"smiles": "C=C1c2cccc(O)c2C(O)=C2C(=O)C3(O)C(O)=C(C(N)=O)C(=O)C(N(C)C)C3C(O)C12.Cl", "note": "(stereo not shown)", "Pct of control": 52.5},
      {"smiles": "CNS(=O)(=O)Cc1ccc2[nH]cc(CCN(C)C)c2c1.O=C(O)CCC(=O)O", "Pct of control": 102},
      {"smiles": "CCOC(=O)c1ccc(N)cc1", "Pct of control": 97.4},
      {"smiles": "Cc1cc2c(C(=O)NC[C@H](C)c3ccccc3)c(O)c(O)cc2c(O)c1-c1c(C)cc2c(C(=O)NC[C@H](C)c3ccccc3)c(O)c(O)cc2c1O", "Pct of control": 36.8},
      {"smiles": "COc1cc(=C2C=c3ccccc3=N2)[nH]c1=Cc1[nH]c(C)cc1C.CS(=O)(=O)O", "Pct of control": 37.5},
      {"smiles": "O=C(/C=C/C=C/c1ccc2c(c1)OCO2)N1CCCCC1", "Pct of control": 82.5},
      {"smiles": "Cn1cc(-c2ccc3ncc(Cc4ccc5ncccc5c4)n3n2)cn1", "Pct of control": 93.2},
      {"smiles": "Cc1coc2c1C(=O)C(=O)c1c-2ccc2c1CCCC2(C)C", "Pct of control": 79.4}
    ]}
  ]
}
